# From article PMC5540273 (PLoS ONE, 2017)
# Key:
# Details in all cases: concentration: 1 μM, replicates: in singlicate; n = 1
# DCAMKL2 = tested on: T1, DCAMKL2
# T1 construct: gene DCLK2
# DCAMKL3 = tested on: T2, DCAMKL3
# T2 construct: gene DCLK3
# DDR1 = tested on: DDR1
# DDR2 = tested on: DDR2
# DLK = tested on: T3, DLK
# T3 construct: gene MAP3K12
# DMPK2 = tested on: T4, DMPK2
# T4 construct: gene CDC42BPG
# DMPK = tested on: DMPK
# DRAK1 = tested on: T5, DRAK1
# T5 construct: gene STK17A
# DRAK2 = tested on: T6, DRAK2
# T6 construct: gene STK17B
# DYRK1A = tested on: DYRK1A
# DYRK1B = tested on: DYRK1B
# DYRK2 = tested on: DYRK2
# EGFR = tested on: EGFR
# EIF2AK1 = tested on: EIF2AK1
# EPHA1 = tested on: EPHA1
# EPHA2 = tested on: EPHA2
# EPHA3 = tested on: EPHA3
# EPHA4 = tested on: EPHA4
# EPHA5 = tested on: EPHA5
# EPHA6 = tested on: EPHA6
# 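Also: KINOMEscan kinase panel screen.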
structure (smiles),measurement,setting,value
Cc1nn2c(=O)cc(N3CCO[C@H](C)C3)nc2n1Cc1cccc(Cl)c1Cl [GSK2373693],%Inh,DCAMKL2,6%
same,%Inh,DCAMKL3,34%
same,%Inh,DDR1,18%
same,%Inh,DDR2,0%
same,%Inh,DLK,0%
same,%Inh,DMPK2,0%
same,%Inh,DMPK,1%
same,%Inh,DRAK1,0%
same,%Inh,DRAK2,11%
same,%Inh,DYRK1A,48%
same,%Inh,DYRK1B,11%
same,%Inh,DYRK2,12%
same,%Inh,EGFR,28%
same,%Inh,EIF2AK1,1%
same,%Inh,EPHA1,1%
same,%Inh,EPHA2,21%
same,%Inh,EPHA3,0%
same,%Inh,EPHA4,0%
same,%Inh,EPHA5,0%
same,%Inh,EPHA6,0%
CCNC(=O)/C=C/c1n[nH]c2cc(Sc3ccccc3C(=O)NC)ccc12,%Inh,DCAMKL2,11%
same,%Inh,DCAMKL3,30%
same,%Inh,DDR1,0%
same,%Inh,DDR2,0%
same,%Inh,DLK,9%
same,%Inh,DMPK2,3%
same,%Inh,DMPK,3%
same,%Inh,DRAK1,49%
same,%Inh,DRAK2,0%
same,%Inh,DYRK1A,21%
same,%Inh,DYRK1B,0%
same,%Inh,DYRK2,7%
same,%Inh,EGFR,23%
same,%Inh,EIF2AK1,29%
same,%Inh,EPHA1,9%
same,%Inh,EPHA2,7%
same,%Inh,EPHA3,0%
same,%Inh,EPHA4,5%
same,%Inh,EPHA5,42%
same,%Inh,EPHA6,16%
Cc1ccc(Nc2ccnc(Nc3ccc(C)c(F)c3)n2)cc1O.Cl [GW582868],%Inh,DCAMKL2,0%
same,%Inh,DCAMKL3,0%
same,%Inh,DDR1,10%
same,%Inh,DDR2,12%
same,%Inh,DLK,40%
same,%Inh,DMPK2,0%
same,%Inh,DMPK,0%
same,%Inh,DRAK1,0%
same,%Inh,DRAK2,0%
same,%Inh,DYRK1A,20%
same,%Inh,DYRK1B,0%
same,%Inh,DYRK2,0%
same,%Inh,EGFR,38%
same,%Inh,EIF2AK1,3%
same,%Inh,EPHA1,48%
same,%Inh,EPHA2,19%
same,%Inh,EPHA3,0%
same,%Inh,EPHA4,2%
same,%Inh,EPHA5,0%
same,%Inh,EPHA6,6%
CS(=O)(=O)c1cccc(CNc2nc(Nc3ccc4c(c3)CCC(=O)N4)ncc2C(F)(F)F)c1,%Inh,DCAMKL2,0%
same,%Inh,DCAMKL3,99.4%
same,%Inh,DDR1,0%
same,%Inh,DDR2,2%
same,%Inh,DLK,13%
same,%Inh,DMPK2,0%
same,%Inh,DMPK,0%
same,%Inh,DRAK1,95.6%
same,%Inh,DRAK2,98.3%
same,%Inh,DYRK1A,85%
same,%Inh,DYRK1B,61%
same,%Inh,DYRK2,0%
same,%Inh,EGFR,0%
same,%Inh,EIF2AK1,0%
same,%Inh,EPHA1,1%
same,%Inh,EPHA2,0%
same,%Inh,EPHA3,0%
same,%Inh,EPHA4,0%
same,%Inh,EPHA5,0%
same,%Inh,EPHA6,0%
c1ccc(Oc2ccc(Nc3ccnc4cc(-c5ccc(CN6CCCCC6)o5)ccc34)cc2)nc1 [GW567143],%Inh,DCAMKL2,8%
same,%Inh,DCAMKL3,25%
same,%Inh,DDR1,30%
same,%Inh,DDR2,35%
same,%Inh,DLK,79%
same,%Inh,DMPK2,0%
same,%Inh,DMPK,0%
same,%Inh,DRAK1,0%
same,%Inh,DRAK2,0%
same,%Inh,DYRK1A,26%
same,%Inh,DYRK1B,0%
same,%Inh,DYRK2,10%
same,%Inh,EGFR,55%
same,%Inh,EIF2AK1,0%
same,%Inh,EPHA1,78%
same,%Inh,EPHA2,0%
same,%Inh,EPHA3,6%
same,%Inh,EPHA4,3%
same,%Inh,EPHA5,0%
same,%Inh,EPHA6,0%
O=C(Nc1c(F)cccc1F)c1cc(C(=O)c2ccccc2F)c[nH]1 [GSK1326180],%Inh,DCAMKL2,0%
same,%Inh,DCAMKL3,36%
same,%Inh,DDR1,0%
same,%Inh,DDR2,13%
same,%Inh,DLK,14%
same,%Inh,DMPK2,0%
same,%Inh,DMPK,0%
same,%Inh,DRAK1,10%
same,%Inh,DRAK2,0%
same,%Inh,DYRK1A,2%
same,%Inh,DYRK1B,17%
same,%Inh,DYRK2,12%
same,%Inh,EGFR,26%
same,%Inh,EIF2AK1,0%
same,%Inh,EPHA1,0%
same,%Inh,EPHA2,11%
same,%Inh,EPHA3,0%
same,%Inh,EPHA4,9%
same,%Inh,EPHA5,0%
same,%Inh,EPHA6,2%
CSc1ccc(NC2=C(c3ccc(Cl)cc3)C(=O)NC2=O)cc1 [SB-317658],%Inh,DCAMKL2,2%
same,%Inh,DCAMKL3,12%
same,%Inh,DDR1,0%
same,%Inh,DDR2,5%
same,%Inh,DLK,0%
same,%Inh,DMPK2,10%
same,%Inh,DMPK,8%
same,%Inh,DRAK1,12%
same,%Inh,DRAK2,0%
same,%Inh,DYRK1A,1%
same,%Inh,DYRK1B,17%
same,%Inh,DYRK2,22%
same,%Inh,EGFR,6%
same,%Inh,EIF2AK1,0%
same,%Inh,EPHA1,32%
same,%Inh,EPHA2,0%
same,%Inh,EPHA3,0%
same,%Inh,EPHA4,28%
same,%Inh,EPHA5,31%
same,%Inh,EPHA6,26%
COC(=O)Nc1nc2ccc(Oc3ccc(CC(=O)Nc4cc(C(F)(F)F)ccc4F)cc3)cc2[nH]1 [GW680903],%Inh,DCAMKL2,0%
same,%Inh,DCAMKL3,0%
same,%Inh,DDR1,100%
same,%Inh,DDR2,97.4%
same,%Inh,DLK,30%
same,%Inh,DMPK2,0%
same,%Inh,DMPK,0%
same,%Inh,DRAK1,54%
same,%Inh,DRAK2,0%
same,%Inh,DYRK1A,13%
same,%Inh,DYRK1B,8%
same,%Inh,DYRK2,0%
same,%Inh,EGFR,30%
same,%Inh,EIF2AK1,3%
same,%Inh,EPHA1,12%
same,%Inh,EPHA2,54%
same,%Inh,EPHA3,100%
same,%Inh,EPHA4,21%
same,%Inh,EPHA5,0%
same,%Inh,EPHA6,34%
